Laboratory results as given in paper PMC8384837, “Expanding the binding specificity for RNA recognition by a PUF domain”.

Target: PUM1 PUF domain R4-ANS (Homo sapiens, UniProt Q14671 828-1176, N971A;H972N;Q975S)
Experiment: yeast three-hybrid, YBZ-1, SC-Leu-His + 0.5 mM 3-AT, 4 days
Details: tags: N-Gal4 AD-HA kept; label: inside an RPR1-promoter hybrid RNA with tandem MS2 sites; ssRNA
Summary of the method: (§1)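 Pumilio-1 PUF domain libraries, randomized at the three base-contacting residues of each repeat, were co-expressed with matching RNA elements from a centromeric plasmid in strain YBZ-1, which carries a LexA–MS2 coat fusion and a HIS3 reporter. Transformants grew for four days on SC-Leu (input) or on SC-Leu-His + 0.5 mM 3-AT (selection), and the repeat regions were PCR-amplified and Illumina-sequenced. The interaction score is the log change in variant frequency from input to selection. That logarithm is base 2, with a pseudocount of 1 where a variant was absent.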

Sequence | binding signal
GGCUAGAACUAGUGGAUCCCCCGGCGCCCGGCGGCUCGAGCCCGGGUAAGUGUACAUAGUCUGCAUGCCGCCGGGCGCCAUGCCUGCAGGUCGACUCUAGAAAACAUG | 2.23 log2 enrichment (interaction score)
GGCUAGAACUAGUGGAUCCCCCGGCGCCCGGCGGCUCGAGCCCGGGUAAGUGUAUAUAGUCUGCAUGCCGCCGGGCGCCAUGCCUGCAGGUCGACUCUAGAAAACAUG | 2.51 log2 enrichment (interaction score)
GGCUAGAACUAGUGGAUCCCCCGGCGCCCGGCGGCUCGAGCCCGGGUAAGUGUAAAUAGUCUGCAUGCCGCCGGGCGCCAUGCCUGCAGGUCGACUCUAGAAAACAUG | 2.16 log2 enrichment (interaction score)

Target: PUM1 PUF domain R1-RLM (Homo sapiens, UniProt Q14671 828-1176, S863R;R864L;Q867M)
Experiment: as above
Details: tags: N-Gal4 AD-HA kept; label: inside an RPR1-promoter hybrid RNA with tandem MS2 sites; ssRNA
Summary of the method: as §1

Sequence | binding signal
GGCUAGAACUAGUGGAUCCCCCGGCGCCCGGCGGCUCGAGCCCGGGUAAGUGUAAAUUGUCUGCAUGCCGCCGGGCGCCAUGCCUGCAGGUCGACUCUAGAAAACAUG | 3.95 log2 enrichment (interaction score)
GGCUAGAACUAGUGGAUCCCCCGGCGCCCGGCGGCUCGAGCCCGGGUAAGUGUAAAUGGUCUGCAUGCCGCCGGGCGCCAUGCCUGCAGGUCGACUCUAGAAAACAUG | 1.69 log2 enrichment (interaction score)
GGCUAGAACUAGUGGAUCCCCCGGCGCCCGGCGGCUCGAGCCCGGGUAAGUGUAAAUCGUCUGCAUGCCGCCGGGCGCCAUGCCUGCAGGUCGACUCUAGAAAACAUG | 3.34 log2 enrichment (interaction score)

Target: PUM1 PUF domain R4-GCC (Homo sapiens, UniProt Q14671 828-1176, N971G;H972C;Q975C)
Experiment: as above
Details: tags: N-Gal4 AD-HA kept; label: inside an RPR1-promoter hybrid RNA with tandem MS2 sites; ssRNA
Summary of the method: as §1

Sequence | binding signal
GGCUAGAACUAGUGGAUCCCCCGGCGCCCGGCGGCUCGAGCCCGGGUAAGUGUACAUAGUCUGCAUGCCGCCGGGCGCCAUGCCUGCAGGUCGACUCUAGAAAACAUG | 1.75 log2 enrichment (interaction score)
GGCUAGAACUAGUGGAUCCCCCGGCGCCCGGCGGCUCGAGCCCGGGUAAGUGUAUAUAGUCUGCAUGCCGCCGGGCGCCAUGCCUGCAGGUCGACUCUAGAAAACAUG | 3.64 log2 enrichment (interaction score)
GGCUAGAACUAGUGGAUCCCCCGGCGCCCGGCGGCUCGAGCCCGGGUAAGUGUAAAUAGUCUGCAUGCCGCCGGGCGCCAUGCCUGCAGGUCGACUCUAGAAAACAUG | 1.5 log2 enrichment (interaction score)
